According to the supplement of paper PMC3616981:
± gives the standard deviation of the averaged measurements.

What follows are targets tested with CC(C)c1cccc(C(C)C)c1N1C(=O)c2ccc(O)cc2C1=O (assay: BioMAP readout fold decrease vs vehicle (vehicle/treated); higher = stronger decrease of the readout vs vehicle (values <1 mean increase)). Settings: 40 µM.
Protocol: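 BioSeek BioMAP human primary cell (co-)culture systems (3C, 4H, LPS, SAg, BE3C, CASM3C, hDFCGF, KF3CT) treated with 5HPP-33 at 1.48, 4.44, 13.3 and 40 µM. Read-outs are protein levels by ELISA, proliferation and SRB total protein. Duplicate rows per assay are averaged as replicates. Tested in ToxCast Phase II for this study; exposure time not stated.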
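Further: Co-cultures of keratinocytes, bronchial epithelial and smooth muscle cells, fibroblasts, HUVECs and PBMCs under stimuli like LPS, TNF-α, IFN-γ, IL-1β, TGF-β or EGF, SRB reflecting cytotoxicity.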

Target | BioMAP readout fold decrease
CASM3C_IL8 | 0.872 ± 0.025
4H_Eotaxin3 | 4.62 ± 0.098
LPS_VCAM1 | 3.55 ± 0.13
hDFCGF_TIMP1 | 0.715 ± 0.069
3C_IL8 | 1.132 ± 0.0075
hDFCGF_MIG | 1.42 ± 0.031
3C_hLADR | 7.36 ± 0.11
BE3C_MMP1 | 0.854 ± 0.0042
4H_MCP1 | 1.43 ± 0.071
CASM3C_VCAM1 | 1.55 ± 0.021
SAg_CD69 | 3.2 ± 0.15
SAg_SRB | 1.9 ± 0.097
BE3C_PAI1 | 1.91 ± 0.13
3C_MCP1 | 0.919 ± 0.018
hDFCGF_VCAM1 | 4.4 ± 0.3
CASM3C_uPAR | 2.6 ± 0.26

Target | BioMAP readout fold decrease
SAg_IL8 | 1.36 ± 0.052
KF3CT_MCP1 | 1.14 ± 0.36
LPS_CD40 | 4.12 ± 0.32
LPS_PGE2 | 0.776 ± 0.044
LPS_MCSF | 2.21 ± 0.14
KF3CT_uPA | 2.15 ± 0.47
LPS_TissueFactor | 1.21 ± 0.024
4H_VEGFRII | 1.45 ± 0.069
hDFCGF_Proliferation | 12.1 ± 0.038
KF3CT_MMP9 | 4.32 ± 0.16
BE3C_tPA | 1.59 ± 0.073
CASM3C_MIG | 1.03 ± 0.015
SAg_Eselectin | 3.92 ± 0.27
BE3C_MIG | 1.36 ± 0.19
BE3C_SRB | 1.1579 ± 0.0011
